# Rows were chosen to be rich in hits. Some 9.3% of all compounds tested hit in one or more screens of this group.
# Rab9 prom act: qHTS Assay for Rab9 Promoter Activators; Potency, µM (titrated, usually from 9.22 µM), for the others: at the highest dose activation, negative = inhibition, usual class: activators; actives 2.8% (n = 320,000); Huh7 Rab9 promoter-luciferase reporter, luminescence, 24 h; further: % of control where 0% means no effect; nearly all actives have a fitted effect of over 60% in size
#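 Luminescence read-out: Huh7 cells stably expressing Rab9-luciferase, treated 24 h with compound at 37 °C, then lysed with luciferase reagent for 10 min at ambient before reading.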
# FLuc counter: qHTS profiling assay for firefly luciferase inhibitor/activator using purifed enzyme and Km concentrations of substrates (counterscreen for miR-21 project) | purified FLuc, Km substrates, luminescence inhibition | Potency, µM (highest dose often 57.5 µM), for the others: at the top dose activity change, negative = inhibition, most hits filed as inhibitors | actives 6.9% (n = 360,000) | AID 588342, 2011;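 further: plate controls were vehicle for no effect and reference inhibitor for full effect; nearly all actives have a fitted effect of over 55% in size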
# Target sequence (P08659 whole entry, looked up): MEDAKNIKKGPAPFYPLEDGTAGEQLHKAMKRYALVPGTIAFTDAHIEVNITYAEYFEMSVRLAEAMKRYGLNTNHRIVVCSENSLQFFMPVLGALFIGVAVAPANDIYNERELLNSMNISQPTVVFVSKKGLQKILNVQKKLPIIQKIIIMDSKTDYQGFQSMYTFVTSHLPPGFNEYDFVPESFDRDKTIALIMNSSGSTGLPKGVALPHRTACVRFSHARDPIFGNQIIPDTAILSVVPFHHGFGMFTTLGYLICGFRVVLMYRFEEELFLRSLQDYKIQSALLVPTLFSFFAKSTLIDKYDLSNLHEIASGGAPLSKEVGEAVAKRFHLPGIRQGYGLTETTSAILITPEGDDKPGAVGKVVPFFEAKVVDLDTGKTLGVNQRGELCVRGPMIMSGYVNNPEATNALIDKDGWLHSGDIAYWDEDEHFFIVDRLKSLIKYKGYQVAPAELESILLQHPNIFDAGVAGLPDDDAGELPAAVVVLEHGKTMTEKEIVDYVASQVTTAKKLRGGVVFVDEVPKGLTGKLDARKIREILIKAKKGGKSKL
#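 Purified P. pyralis luciferase (10nM final) with 10uM D-luciferin and 10uM ATP (Km levels) in 50mM Tris acetate pH 7.5, 10mM Mg acetate, 0.01% Tween-20, 0.05% BSA; qHTS 6-point titration, ~60 µM downward; luminescence read.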
# ELG1 genotoxic: qHTS screen for small molecules that induce genotoxicity in human embryonic kidney (HEK293T) cells expressing luciferase-tagged ELG1; actives 1.3% (n = 330,000); AID 504466, 2011; HEK293T ELG1-luciferase reporter, luminescence, 16 h; Potency, µM (top dose mostly 46 µM), without a hit: at the top dose activity change, positive = activation, hits mostly activators; further: % of control where 0% means no effect; nearly all actives have a fitted effect of over 60% in size
#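 Luminescence read-out: rising ELG1-luciferase signal, reflecting elevated ELG1 protein under genetic stress, flags genotoxic compounds. Cells were treated for 16 hr at 37 °C before ONE-Glo detection.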
# ELG1 repair inh: qHTS screen for small molecules that inhibit ELG1-dependent DNA repair in human embryonic kidney (HEK293T) cells expressing luciferase-tagged ELG1; actives 2.3% (n = 330,000); Potency, µM (titrated, usually from 46.1 µM), for the others: at the top dose activity change, negative = inhibition, usual class: inhibitors; HEK293T ELG1-luciferase reporter, luminescence, 16 h; DNA damage induced by 5-fluorouridine; further: on the % scale 0 is the no-effect control and ±100 the full control effect; nearly all actives have a fitted effect of over 55% in size
#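 Reporter activity after DNA damage by 5-fluorouridine is monitored. Compound-treated cells incubate 16 hr at 37 °C, then ONE-Glo is added for 30 min before luminescence reading.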
# NPC1 prom act: qHTS Assay for NPC1 Promoter Activators. Huh7 NPC1 promoter luciferase reporter, 24 h. Potency, µM (series often up to 9.22 µM), for inactives: at the top dose activation, hits mostly activators. actives 2.4% (n = 320,000). AID 485313, 2010; further: % of control where 0% means no effect; nearly all actives have a fitted effect of over 60% in size
#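 Huh7 reporter cells (NPC1 promoter driving luciferase) are dosed with compound for 24 h at 37 °C, 5% CO2; luciferase detection reagent is then added and luminescence measured after 10 min at ambient temperature.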
# SMN2 splice enh: qHTS Assay for Enhancers of SMN2 Splice Variant Expression. HEK293 SMN2-luciferase splicing reporter, luminescence, 30-36 h. Potency, µM (doses to about 46.1 µM), without a hit: at the highest dose activity change, positive = activation, hits mostly activators. actives 2.8% (n = 210,000). AID 1458, 2008; further: % of control where 0% means no effect; nearly all actives have a fitted effect of over 55% in size
#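 HEK293 cells carry an SMN2 minigene-luciferase reporter in which exon 7 inclusion puts luciferase in frame. Cells were seeded at 2000 cells/well, attached for 10-12 hours, then exposed to compounds for 30-36 hours at 37C before ONE-Glo luminescence.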
# * hit, by the source's call; ? = inconclusive; . = not tested or not shown; [ ] = another dose, or the depositor's remark. The call rests on the fitted dose curve; in most records, active means well fitted curve in the direction sought with a large enough effect; inconclusive means small, poorly fitted or top-dose-only effect, or another doubt; inactive means no such curve, though single readings can be large; an effect the other way counts as inactive or inconclusive. Potency means the concentration at half of the fitted maximal effect.
SMILES,Rab9 prom act,FLuc counter,ELG1 genotoxic,ELG1 repair inh,NPC1 prom act,SMN2 splice enh
CCOC(=O)c1ccc2[nH]c(C)cc(=O)c2c1,2%,-2%,4%,13%,-2%,-15%
COc1ccc(C2=C(C)C(N3CCC(C(=O)NCc4ccc(C)o4)CC3)=NS2(=O)=O)cc1,.,0%,.,.,.,.
O=C(Oc1ccc(C(=S)N2CCC(O)CC2)cc1)c1ccc(Cl)cc1,4%,5.4µM*,0%,11%,-2%,3%
CCCCNc1c(-c2cccc(-c3cc(C(C)=O)cs3)c2)nc2ccc(C)cn12,2%,11µM*,-16%,?,12%,.
COc1ccccc1NC(=O)c1ccc2c(=O)n3c(nc2c1)CCC3,8%,-22%,-1%,?,21%,.
COc1cccc(CNC(=O)C2CSC3(C)CCC(=O)N23)c1 (centres undefined),-3%,2%,7%,?,-1%,.
O=C(O)c1cc(NC(=O)c2cccc(F)c2)cc(NC(=O)c2cccc(F)c2)c1,1%,-19%,-1%,-16%,1%,.
O=C(CSc1n[nH]c(-c2cccnc2)n1)OC1CCCCC1,-6%,-2%,-5%,1%,-4%,.
CC(=O)NS(=O)(=O)c1ccc(NC(=O)c2oc3c(Cl)cccc3c2C)cc1,2%,13µM*,-1%,-4%,-1%,.
Nn1nnc2ccccc21,2%[46.1 µM],-18%,1%,5%,8%[46.1 µM],-6%
CC1CCCCN1C(=O)CCn1c(=O)oc2ccccc21 (centres undefined),13%,4%,6%,-14%,16%,.
COc1cccc(/C=N/NC(=O)c2[nH]nc3c2CCc2ccccc2-3)c1,-18%,?,6%,?,-23%,.
CC1CCN(c2nc3ccc(C(=O)NCc4ccc(Cl)cc4)cc3s2)CC1,.,11µM*,.,.,.,-57%
CC(C)(C)c1ccc(Cn2c(=O)cnc3ccccc32)cc1,-1%,15µM*,?,-11%,-1%,.
Cc1ccc(NC(=O)c2ccc(=O)n(CC(=O)Nc3cccc(C)c3)n2)cc1,.,0%,.,.,.,.
CCOc1ccc(S(=O)(=O)N2CCCCC2)cc1NC(=O)Cc1cccs1,1%,4%,0%,?,-1%,.
c1ccc(-c2nnc(OCC3CCCO3)c3ccccc23)cc1 (centres undefined),3%,?,-1%,-11%,-2%,1%
CC1CCN(C(=O)CN2CCSc3ccccc32)CC1,.,-2%,.,.,.,.
COc1ccc(C2CN=NC23CCc2ccccc2C3=O)cc1 (centres undefined),1%,17µM*,2%,?,-3%,.
O=C(Cn1c(SCC(=O)Nc2ccc(F)cc2)nc2ccccc21)NCc1ccccc1Cl,.,2%,.,.,.,.
COc1ccc(-c2cn3c(n2)CCC3)cc1,1.6µM*,13µM*,?,?,2.5µM*,13µM*
Cn1c(NC(=O)c2ccc(C(C)(C)C)cc2)cc(=O)n(C)c1=O,17%,-10%,9.2µM*,?,14%,8%
Cc1ccc2nc(-c3ccc(NC(=O)CSc4ccccc4)cc3)[nH]c2c1,2.5µM*,?,?,?,1.6µM*,3.5µM*
Cc1cnn(Cc2cccnc2)c1N,-1%,0%,3%,0%,-4%,.
CN(C)c1ccc(C(C#N)c2ccccc2)nn1 (centres undefined),1.4µM*,-4%,1%,?,3.2µM*,6%
SMILES,Rab9 prom act,FLuc counter,ELG1 genotoxic,ELG1 repair inh,NPC1 prom act,SMN2 splice enh
CCOc1cccc(CN2CCC(N3CCC(C(=O)NCC4CCCO4)CC3)CC2)c1 (centres undefined),-5%,0%,-3%,2%,-17%,.
Cc1ccc(CN(C(=O)COc2ccc([N+](=O)[O-])cc2)c2ccccn2)cc1,.,-10%,.,.,.,.
COc1cccc(C(=O)Nc2ccc(NC(=O)c3ccc(C(C)(C)C)cc3)cc2)c1,.,1%,.,.,.,-14%
CC(=O)c1cccc(NC(=O)Nc2ccccc2)c1,16%,12µM*,2%,?,25%,.
O=C1ON=C(c2ccccc2)/C1=C/c1ccc(O)c(O)c1,-8%,?,?,19%,-7%,.
CN(Cc1ccccc1)C(=O)Cn1ncc2c3ccccc3n(Cc3cccc(Cl)c3)c2c1=O,.,1%,.,.,.,14%
CCOC(=O)c1ccc(NC(=O)COCc2cc(-c3ccc4c(c3)OCO4)on2)cc1,.,5%,.,.,.,.
Cc1ccc(Cl)cc1N1CCN(C(=O)CN2C(=O)COc3ccc(S(=O)(=O)N4CCCCCC4)cc32)CC1,.,-9%,.,.,.,9%
Cc1ccc(NC(=O)NCc2cccn2C)cc1C,?,?,?,?,4µM*,.
O=C(NCc1cccnc1)c1ccc(-c2cc(Cl)ccc2Cl)o1,-10%,-11%,-7%,23µM*,-2%,.
O=C(O)c1cnn(-c2nc(-c3ccc(F)cc3)cs2)c1C(F)(F)F,?,21µM*,14%,?,28%,27%
CCOC(=O)c1cc(-c2ccccc2)sc1NC(=O)C(C)Sc1nnnn1C (centres undefined),9%,2%,-15%,18µM*,-1%,-22%
COC1CCN(C(=O)C2CCC(=O)N(C3CCCCCC3)C2)CC1 (centres undefined),?,17µM*,?,?,?,.
COc1ccc(/C=N/NC(=O)CSc2ccccc2)cc1OC,-6%,12µM*,-1%,16%,2%,22%
CCOc1ccc(CC(=O)NNC(=O)NC2CCCCC2)cc1,2%,-2%,2%,9%,1%,2%
CC(=O)N1N=C(c2ccc(C)cc2)CC1c1ccc2c(c1)OCO2 (centres undefined),?,15µM*,?,?,2.8µM*,.
CS(=O)(=O)N1CCc2cc(C(=O)Nc3cccc(F)c3)ccc21,.,?,.,.,.,11µM*
CC(=O)c1c(C)[nH]c(C(=O)OCC(=O)Nc2ccc(Cl)cc2[N+](=O)[O-])c1C,-12%,0%,3%,3.7µM*,-26%,-77%
Oc1ccc(N2CCN(Cc3c(-c4ccccc4)nc4ccccn34)CC2)cc1,0%,2%,-5%,-17%,1%,.
CCN(CC)c1ccc2nc3c4ccccc4c(=O)cc-3oc2c1,1.1µM*,0.48µM*,0.82µM*,?,0.56µM*,.

# Assay outcomes (PubChem)
